NCOA1 inh: SRC1 coactivator transcriptional activity inhibitors, primary screen, cell-based, luminescence | Nuclear receptor coactivator 1 (Homo sapiens), Q15788 | HEK293 GAL4-SRC1 luciferase reporter | AID 588354, 2011 | 0.12% of 360,000 active | inhibition, % at 3.6 µM;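 active = inhibition above the campaign mean plus 3 SD, with each screening campaign given its own cutoff, cut at about 60% in these data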
LRH-1 inv ag: LRH-1 (NR5A2) inverse agonists, primary screen, cell-based, luminescence, HEK293T, StAR-luciferase reporter. LRH-1 transfected, 24 h. inhibition, % at 3.6 µM. 0.13% of 360,000 active;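 active = inhibition above the mean inhibition of all tested compounds plus 3 SD, cut at about 73% in these data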
NR2F2 inh: NR2F2 transcriptional activity inhibitors, primary screen, cell-based, luciferase reporter, HEK293T, luminescence; COUP transcription factor 2 (Homo sapiens), P24468; HEK293T NGFI-A luciferase reporter; inhibition, % at 8.6 µM; 0.7% of 370,000 active; AID 686940, 2013;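 active = inhibition above a per-plate cutoff, mean inhibition of test wells between control levels plus 3 SD, cut at about 38% in these data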;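 note: cells cotransfected with COUP-TFII expression vector driving the NGFI-A reporter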
Target sequence (P24468 whole entry, looked up): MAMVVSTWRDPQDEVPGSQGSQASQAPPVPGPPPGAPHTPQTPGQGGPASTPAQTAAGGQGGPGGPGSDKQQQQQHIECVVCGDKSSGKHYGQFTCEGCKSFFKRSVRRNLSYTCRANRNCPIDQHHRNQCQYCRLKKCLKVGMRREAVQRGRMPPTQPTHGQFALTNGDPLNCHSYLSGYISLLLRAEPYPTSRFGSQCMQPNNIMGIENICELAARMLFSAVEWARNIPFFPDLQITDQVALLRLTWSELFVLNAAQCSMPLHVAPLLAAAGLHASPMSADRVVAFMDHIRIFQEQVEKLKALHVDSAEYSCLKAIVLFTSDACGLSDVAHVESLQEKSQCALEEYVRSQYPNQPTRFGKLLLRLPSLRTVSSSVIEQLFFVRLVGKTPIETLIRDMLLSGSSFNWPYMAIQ
SRC3 inh: SRC3 coactivator transcriptional activity inhibitors, primary screen, cell-based, luminescence | Nuclear receptor coactivator 3 (Homo sapiens), Q9Y6Q9 | HEK293 GAL4-SRC3 luciferase reporter | inhibition, % at 3.6 µM | 0.17% of 360,000 active | AID 588352, 2011;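 active = inhibition above a per-campaign cutoff, the mean of all compounds plus 3 SD, cut at about 60% in these data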;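 note: higher means less SRC3-driven luciferase light from the GAL4 reporter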
SRC2 inh: inhibition of GAL4-SRC2 driven luciferase reporter, primary screen, SRC2 inhibitor project, cell-based, luminescence | Nuclear receptor coactivator 2 (Homo sapiens), Q15596 | 0.17% of 370,000 active | inhibition, % at 9 µM | HEK293 GAL4-SRC2 luciferase reporter;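 active = inhibition above the mean inhibition of all tested compounds plus 3 SD, set per campaign, cut at about 52% in these data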
Gal4-VP16 ctr: Gal4-VP16 luciferase reporter inhibitors, counter-screen for COUP-TFII antagonist project, cell-based, luminescence, HEK293 | shares compounds with NR2F2 inh | inhibition, % at 8.5 µM | 25% of 2,500 active | AID 687007, 2013; in the data active = inhibition above about 13%
NR2F2 inh conf: NR2F2 transcriptional activity inhibitors, confirmation, cell-based, luciferase reporter, HEK293, triplicate; shares compounds with NR2F2 inh; HEK293 NGFI-A luciferase reporter, luminescence; inhibition, % at 8.5 µM; 45% of 2,500 active;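 active = mean inhibition over three repeats above a set limit taken from the earlier primary screen, cut at about 38% in these data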
Numbers stand for hits; i = inactive; nt = no result given. This is a sample that favours compounds with a hit; in the whole collection about 0.81% have one here.

SMILES	NCOA1 inh	LRH-1 inv ag	NR2F2 inh	SRC3 inh	SRC2 inh	Gal4-VP16 ctr	NR2F2 inh conf
Cc1ccccc1N1C(=O)NC(=O)/C(=C/c2ccc(N3CCOCC3)o2)C1=O	i	i	i	i	i	nt	nt
Cc1cc(O)c2c(c1)C(=O)[C@@]13C(=C2O)C(=O)[C@H]2C(O)[C@@H]1[C@H]1C(O)[C@@H]3C(=O)C3=C(O)c4c(O)cc(C)cc4C(=O)[C@@]312 (stereo partly drawn)	nt	nt	41	nt	i	i	i
C[C@]12CC[C@H]3[C@@H](CC[C@]4(O)C[C@@H](O)CC[C@]34C=O)[C@@]1(O)CC[C@@H]2C1=CC(=O)OC1	71	102	78	82	53	33	67
COc1ccc(C[C@H]2NC[C@H](O)[C@H]2OC(C)=O)cc1	95	102	89	93	71	20	83
Cc1cc(C=C2C(=O)N(C)C(=S)N(C)C2=O)c(C)n1C1CCCC1	i	i	i	i	i	nt	nt
COc1ccc(-n2nnnc2C(c2cccc(OC)c2OC)N2CCC(n3c(=O)[nH]c4ccccc43)CC2)cc1 (stereo not drawn)	i	i	i	i	i	nt	nt
CC1=C(O)C(=O)C=C2C1=CC=C1C2(C)CCC2(C)C3CC(C)(C(=O)O)CCC3(C)CCC12C (stereo not drawn)	i	93	79	i	i	81	83
O=C(CN1CCCCC1)c1cccc(Br)c1	i	i	i	i	i	nt	nt
CN1CCc2nc3sc(C(=O)NC4CC4)c(N)c3cc2C1	i	i	i	i	i	nt	nt
CC(=O)OC1CC(OC2C(O)CC(OC3C(O)CC(OC4CCC5(C)C(CCC6C5CCC5(C)C(C7=CC(=O)OC7)C(O)CC65O)C4)OC3C)OC2C)OC(C)C1OC1OC(CO)C(O)C(O)C1O (stereo not drawn)	84	98	74	82	i	36	65
N#C/C(=C\c1cccc(O)c1)C(=O)O	i	i	i	i	i	nt	nt
CCCCN=C[C@]12CCC(O)CC1(O)CCC1[C@@H]2CC[C@]2(C)[C@H](C3C=CC(=O)O3)CCC12O (stereo partly drawn)	78	97	63	80	i	39	69
CC(=O)OC1CC2(O)C3CCC4CC(O)CCC4(C)C3CCC2(C)C1C1=CC(=O)OC1 (stereo not drawn)	85	99	77	88	i	47	72
COc1cccc(NP(=O)(Oc2ccccc2)Oc2ccccc2)c1	i	i	i	i	i	nt	nt
COc1ccc(CNCCc2c(C)[nH]c3ccc(OC(F)(F)F)cc23)c(OC)c1	i	i	51	i	i	i	45
CC(=NCc1ccc2c(c1)OCO2)c1c(O)n(Cc2ccccc2)c(=O)[nH]c1=O	i	i	i	i	i	nt	nt
CC(=O)c1cn(CCCOc2ccccc2)c2ccccc12	i	i	45	i	i	i	i
CC12CCC3C(CCC4(O)CC(O)CCC34C=O)C1(O)CCC2C1=CC(=O)OC1 (stereo not drawn)	65	96	71	65	i	24	64
COc1cccc(C(c2nnnn2-c2ccc3c(c2)OCCO3)N2CCC(n3c(=O)[nH]c4ccccc43)CC2)c1OC (stereo not drawn)	i	i	40	i	i	i	i
O=P(Oc1ccccc1)(Oc1ccccc1)N1CCOCC1	i	i	i	i	i	nt	nt
CC12CCC3C(CCC4(O)CC(O)CCC34C=NO)C1(O)CCC2C1=COC(=O)C1 (stereo not drawn)	87	99	81	89	i	43	69
COc1ccc(CCNC2CCCCC2)cc1	i	i	i	i	i	nt	nt
CCN1CCN(c2ncnc3ccc(Br)cc23)CC1	i	i	42	i	i	i	i
COc1ccc2[nH]c(C)c(CCNCc3cc(OC)c(OC)c(OC)c3)c2c1	i	i	i	i	i	nt	nt
